Assay results from PubChem BioAssay.
The source made the active and inactive calls. Unless noted, no rule for the calls is given here.

Assays:
[1] = anti-His antibody binders, primary screen, artefact control for SMM control protein annotation, biochemical, small-molecule microarray, 635 nm fluorescence (AID 1128); conditions: anti-His Alexa647 antibody binding, higher = more signal;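 also: score merges feature fluorescence with signal-to-noise for each printed compound spot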
[2] = system: Human papillomavirus type 1a E7 protein (residues 1-88); test: HPV1a E7 small-molecule binders, primary screen, biochemical, small-molecule microarray, residues 1-88, 635 nm (AID 1129); conditions: small-molecule microarray binding, fluorescence 635 nm; higher = more signal
[3] = molecular target: Focal adhesion kinase 1 (Homo sapiens) (UniProt Q05397); test: small-molecule microarray binders of FAK, primary screen, biochemical, 635/667 nm fluorescence, BSA, DTT (AID 1130); conditions: PTK2 binding, 635 nm fluorescence, higher = more signal;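 also: composite of spot emission at 667 nm and signal to noise over triplicate slides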
Chain of Focal adhesion kinase 1 (Homo sapiens) (Q05397 whole entry, looked up): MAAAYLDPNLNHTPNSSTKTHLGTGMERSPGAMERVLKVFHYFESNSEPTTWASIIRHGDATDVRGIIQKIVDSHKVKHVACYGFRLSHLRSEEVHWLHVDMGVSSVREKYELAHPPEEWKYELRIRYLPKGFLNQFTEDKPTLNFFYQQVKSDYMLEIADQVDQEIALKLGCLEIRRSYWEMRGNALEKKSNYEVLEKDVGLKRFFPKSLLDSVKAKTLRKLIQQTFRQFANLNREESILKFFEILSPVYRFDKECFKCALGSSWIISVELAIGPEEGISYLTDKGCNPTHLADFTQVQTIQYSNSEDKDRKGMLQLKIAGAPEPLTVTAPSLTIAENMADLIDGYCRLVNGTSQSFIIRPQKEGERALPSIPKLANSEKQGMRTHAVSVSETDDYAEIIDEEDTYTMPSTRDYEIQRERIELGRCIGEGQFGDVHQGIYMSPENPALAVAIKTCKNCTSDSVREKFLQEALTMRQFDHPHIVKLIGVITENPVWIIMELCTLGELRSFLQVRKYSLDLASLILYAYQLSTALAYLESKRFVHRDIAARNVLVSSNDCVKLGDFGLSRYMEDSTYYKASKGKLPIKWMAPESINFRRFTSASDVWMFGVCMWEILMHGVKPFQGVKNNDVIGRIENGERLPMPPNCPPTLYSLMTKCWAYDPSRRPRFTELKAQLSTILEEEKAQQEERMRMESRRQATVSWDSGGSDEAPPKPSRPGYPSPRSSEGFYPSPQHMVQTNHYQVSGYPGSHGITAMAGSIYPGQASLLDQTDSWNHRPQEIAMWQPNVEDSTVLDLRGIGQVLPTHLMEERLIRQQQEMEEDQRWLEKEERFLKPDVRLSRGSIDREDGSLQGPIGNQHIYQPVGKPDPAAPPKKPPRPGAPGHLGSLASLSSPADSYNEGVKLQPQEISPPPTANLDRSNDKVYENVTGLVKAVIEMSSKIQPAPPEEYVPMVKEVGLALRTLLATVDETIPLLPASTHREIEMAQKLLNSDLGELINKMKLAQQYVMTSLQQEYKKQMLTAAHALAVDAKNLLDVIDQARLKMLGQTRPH

[4] = system: Fibrinogen (Alexa647-labelled); test: fibrinogen binders on compound microarrays, profiling panel, artefact control for SMM control-protein annotation, biochemical, small-molecule microarray, 635/667 nm fluorescence (AID 1131); conditions: fibrinogen-A647 binding fluorescence, higher = more signal;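 also: z-score merges 667 nm fluorescence with per-spot signal-to-noise over triplicate slides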
[5] = molecular target: Follistatin (Homo sapiens) (UniProt P19883); test: follistatin binders on small-molecule microarrays, primary screen, biochemical, small-molecule microarray, 635/667 nm fluorescence (AID 1132); conditions: FST binding, 635 nm fluorescence, higher = more signal
Chain of Follistatin (Homo sapiens) (P19883 whole entry, looked up): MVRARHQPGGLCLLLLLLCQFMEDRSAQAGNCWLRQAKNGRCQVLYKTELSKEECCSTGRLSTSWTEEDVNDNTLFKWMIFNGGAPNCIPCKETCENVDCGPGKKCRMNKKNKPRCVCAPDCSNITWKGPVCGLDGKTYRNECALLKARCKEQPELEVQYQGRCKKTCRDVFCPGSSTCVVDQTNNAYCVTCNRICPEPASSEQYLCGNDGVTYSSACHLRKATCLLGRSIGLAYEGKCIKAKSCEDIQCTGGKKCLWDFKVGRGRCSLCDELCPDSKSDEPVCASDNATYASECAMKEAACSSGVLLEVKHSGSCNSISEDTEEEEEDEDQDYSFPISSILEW

[6] = molecular target: Fibroblast growth factor 2 (Homo sapiens) (UniProt P09038); test: FGF2 binders on small-molecule microarrays, primary screen, biochemical, small-molecule microarray, 635/667 nm fluorescence (AID 1133); conditions: small-molecule microarray binding, FGF2, fluorescence 635/667; higher = more signal
Chain of Fibroblast growth factor 2 (Homo sapiens) (P09038 whole entry, looked up): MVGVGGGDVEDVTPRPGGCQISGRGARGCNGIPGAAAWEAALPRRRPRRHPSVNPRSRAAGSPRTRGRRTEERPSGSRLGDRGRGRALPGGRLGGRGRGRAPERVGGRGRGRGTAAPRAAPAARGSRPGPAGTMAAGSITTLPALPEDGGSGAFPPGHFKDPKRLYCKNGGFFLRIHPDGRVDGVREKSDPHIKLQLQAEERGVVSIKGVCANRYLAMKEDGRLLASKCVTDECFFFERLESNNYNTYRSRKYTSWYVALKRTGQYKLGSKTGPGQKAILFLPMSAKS

[7] = mitochondrial membrane potential change in A549 cells, profiling panel, cell-based, JC-1 fluorescence, basal, 24 h, 100 nL (AID 1138); conditions: higher = more signal;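 also: A549 lung adenocarcinoma cells under basal conditions with no added stimulus; test concentration not given here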
Lefty1 = Lefty1 binders on small-molecule microarrays, primary screen, biochemical, small-molecule microarray, 635/667 nm fluorescence (AID 1139); conditions: small-molecule microarray binding, fluorescence 635/667; higher = more signal
[8] = system: wheat germ agglutinin (Triticum aestivum), Alexa647-labelled; test: wheat germ agglutinin binders on compound microarrays, profiling panel, artefact control for SMM control-protein annotation, biochemical, small-molecule microarray, 635/667 nm fluorescence (AID 1140); conditions: WGA-A647 binding, 635 nm fluorescence, higher = more signal;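 also: score merges 667 nm feature emission with signal to noise over triplicate slides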
[9] = molecular target: Luciferin 4-monooxygenase (Photinus pyralis) (UniProt P08659); test: firefly luciferase enzyme inhibitors, primary screen, biochemical, luminescence, purified enzyme, 2006 set (AID 1141); conditions: SteadyGlo luminescence, 30 min, higher = more signal, called active from +8 up or from −8 down;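 also: cell-free assay with purified firefly luciferase at 100 ng per well in PBS; test concentration not given here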
Chain of Luciferin 4-monooxygenase (Photinus pyralis) (P08659 whole entry, looked up): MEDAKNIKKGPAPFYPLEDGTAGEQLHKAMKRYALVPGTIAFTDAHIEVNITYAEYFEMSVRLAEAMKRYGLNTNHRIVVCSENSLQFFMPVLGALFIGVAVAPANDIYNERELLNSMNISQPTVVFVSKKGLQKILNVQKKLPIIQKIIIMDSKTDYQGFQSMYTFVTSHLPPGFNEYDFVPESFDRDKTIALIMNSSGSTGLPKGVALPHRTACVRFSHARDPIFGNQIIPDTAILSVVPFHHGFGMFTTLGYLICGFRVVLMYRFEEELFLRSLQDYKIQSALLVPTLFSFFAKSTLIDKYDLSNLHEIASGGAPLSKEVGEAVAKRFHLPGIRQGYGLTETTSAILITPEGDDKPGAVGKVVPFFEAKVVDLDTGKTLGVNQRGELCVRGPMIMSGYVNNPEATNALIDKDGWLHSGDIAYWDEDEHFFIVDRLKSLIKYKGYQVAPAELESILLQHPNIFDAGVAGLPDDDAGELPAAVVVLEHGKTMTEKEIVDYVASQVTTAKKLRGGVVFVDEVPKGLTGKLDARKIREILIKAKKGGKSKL

[10] = system: Wnt5a (protein binding on small-molecule microarray); test: Wnt5a binders on small-molecule microarray, primary screen, biophysical, 635/667 nm fluorescence (AID 1142); conditions: 635 nm fluorescence, higher = more signal;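 also: fluorescence read at 667 nm with signal to noise per printed feature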
[11] = cell viability in Huh7 cells, primary screen, cytotoxicity control for HCV replication inhibitor project, CellTiter-Glo luminescence, basal, 48 h (AID 1143); conditions: Huh7 HCV replicon, higher = more signal, called active from +8 up or from −8 down;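 also: Huh7 hepatoma cells carrying a hepatitis C replication reporter with no stimulus; test concentration not given here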
[12] = P. aeruginosa biofilm formation inhibitors, primary screen, PAO1 strain, BacTiter-Glo luminescence, LB-PBS (AID 1144); conditions: 12 h, higher = more signal
[13] = CREB reporter modulators without forskolin, primary screen, cell-based, PC12, CRE-LacZ reporter, unstimulated (AID 1145); conditions: no forskolin, luminescence, 4.5 h, higher = more signal, called active from +8 up or from −8 down
[14] = CREB reporter modulators under forskolin, primary screen, cell-based, PC12, CRE-LacZ reporter, forskolin-stimulated (AID 1146); conditions: luminescence, 4.5 h, higher = more signal, called active from +8 up or from −8 down;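 also: PC12 cells with 6xCRE LacZ reporter stimulated by forskolin 10 µM; beta-galactosidase reporter signal reflecting CREB driven transcription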
[15] = molecular target: Streptavidin (Streptomyces avidinii) (UniProt P22629); test: streptavidin binders on small-molecule microarray, primary screen, artefact control for SMM compound annotation, biophysical, 635/667 nm fluorescence (AID 1147); conditions: streptavidin binding, higher = more signal;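 also: signal reflects streptavidin binding to arrayed compounds as a control protein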
Chain of Streptavidin (Streptomyces avidinii) (P22629 whole entry, looked up): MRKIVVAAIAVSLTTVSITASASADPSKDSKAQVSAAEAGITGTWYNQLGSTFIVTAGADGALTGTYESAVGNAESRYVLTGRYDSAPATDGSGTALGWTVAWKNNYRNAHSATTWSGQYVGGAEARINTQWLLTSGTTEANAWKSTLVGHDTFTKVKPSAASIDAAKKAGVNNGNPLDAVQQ

[16] = small-molecule binders of probe aInhba, primary screen, biochemical, small-molecule microarray, 635/667 nm fluorescence (AID 1148); conditions: higher = more signal;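 also: score merges 667nm spot fluorescence with signal-to-noise for antibody binding to printed compounds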
Torsin-1A (Homo sapiens) [17] = molecular target: Torsin-1A (Homo sapiens) (UniProt O14656); test: torsin A binders from cell lysate, primary screen, small-molecule microarray, wild-type, 635/667 nm (AID 1149); conditions: COS7 hTOR1A-WT lysate, 635 nm fluorescence, higher = more signal
Chain of Torsin-1A (Homo sapiens) (O14656 whole entry, looked up): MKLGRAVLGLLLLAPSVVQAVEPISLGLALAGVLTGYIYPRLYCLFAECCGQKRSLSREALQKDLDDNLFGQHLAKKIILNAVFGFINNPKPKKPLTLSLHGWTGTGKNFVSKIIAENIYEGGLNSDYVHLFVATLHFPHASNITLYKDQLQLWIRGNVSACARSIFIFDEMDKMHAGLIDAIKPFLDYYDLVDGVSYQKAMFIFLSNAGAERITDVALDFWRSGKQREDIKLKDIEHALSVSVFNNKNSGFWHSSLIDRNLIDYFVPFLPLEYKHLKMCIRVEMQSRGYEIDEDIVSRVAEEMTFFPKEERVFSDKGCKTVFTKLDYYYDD

Torsin-1A (Homo sapiens) [18] = molecular target: Torsin-1A (Homo sapiens) (UniProt O14656); test: small-molecule binders of mutant TOR1A in lysate, primary screen, cell lysate, small-molecule microarray, COS7 lysate, 635/667 nm fluorescence (AID 1150); conditions: COS7 hTOR1A mutant lysate, 635 nm fluorescence, higher = more signal;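 also: score pools 667 nm emission and signal to noise measuring lysate protein binding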
[19] = system: Sonic hedgehog protein (Shh); test: small-molecule binders of Shh protein, primary screen, biochemical, small-molecule microarray, 635/667 nm fluorescence (AID 1151); conditions: small-molecule microarray binding, 635 nm fluorescence; higher = more signal;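 also: Shh protein binding to compounds spotted on small-molecule microarray slides; score combines spot fluorescence intensity with signal-to-noise across triplicate slides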

Row | SMILES | composite z-score [1] | composite z-score [2] | composite z-score [3] | composite z-score [4] | composite z-score [5] | composite z-score [6] | z-score [7] | composite z-score (Lefty1) | composite z-score [8] | z-score [9] | composite z-score [10] | z-score [11] | z-score [12] | z-score [13] | z-score [14] | composite z-score [15] | composite z-score [16] | composite z-score (Torsin-1A (Homo sapiens) [17]) | composite z-score (Torsin-1A (Homo sapiens) [18]) | composite z-score [19]
1 | COc1cc2c(cc1OC)CN(C(=O)[C@@H]1[C@H]3C(=O)O[C@H](c4ccccc4)[C@H](c4ccccc4)N3[C@H](c3ccccc3OCCO)[C@@]13C(=O)Nc1ccc(C#CC4(O)CCCCCC4)cc13)CC2 | 1.57 | 1.17 | -0.0242 | 0.787 | 0.954 | 0.513 | -0.825 | 0.895 | 0.9 | -0.877 (inactive) | 0.0109 | -2.91 (inactive) | -0.0135 (inactive) | -0.788 (inactive) | -0.749 (inactive) | 0.445 | -0.0523 | 0.825 | 0.827 | 0.791
2 | CC(C)C(=C=CC[C@H](O)c1ccc(OCCO)cc1)C[C@H](O)c1cc(Cl)cc(Cl)c1O | 2.46 | 1.09 | -0.0133 | 0.134 | 0.996 | 1.09 | 1.78 | 1.22 | 0.539 | -1.78 (inactive) | 0.0991 | -3.24 (inactive) | 0.0919 (inactive) | 7.76 (inactive) | -0.457 (inactive) | 0.122 | 0.153 | 0.895 | 0.656 | 1.71
3 | O=C1OC[C@@H](c2ccccc2)N2CC(/C=C/c3ccccc3)=CC12 (stereo not given in full) | -0.206 | 0.725 | -0.542 | -0.593 | -1.29 | -1.45 | 0.0121 | -1.58 | -0.408 | 0.0761 (inactive) | -0.82 | -2.59 (inactive) | 0.476 (inactive) | 0.945 (inactive) | -1.57 (inactive) | -0.274 | -0.239 | -0.872 | -1.31 | -1.05
4 | C#CCNC(=O)[C@H](Cc1ccccc1)NC(=O)[C@@H](N=[N+]=[N-])C(C)C | 0.141 | 0.873 | 0.146 | 0.694 | 0.127 | 0.524 | 0.332 | 0.343 | 0.349 | -0.66 (inactive) | 0.0696 | -0.0943 (inactive) | 0.0632 (inactive) | 0.0918 (inactive) | -0.462 (inactive) | -0.0247 | -0.025 | 0.0696 | 0.892 | 0.539
5 | CO[C@H]1O[C@H](CO)[C@@H](OC(=O)Nc2ccc(Oc3ccccc3)cc2)[C@H](OC(=O)Nc2ccccc2-c2ccccc2)[C@@H]1OC(=O)Nc1ccccc1-c1ccccc1 | 0.818 | 1.07 | 0.263 | 0.964 | 0.595 | 0.295 | -0.426 | 0.841 | 0.773 | -0.69 (inactive) | 0.58 | -4.64 (inactive) | -0.935 (inactive) | -0.198 (inactive) | -0.355 (inactive) | 0.819 | 0.588 | -0.21 | 0.408 | 0.74
6 | C=CCOC(=O)[C@@H]1[C@H]2C(=O)O[C@H](c3ccccc3)[C@H](c3ccccc3)N2[C@H](c2ccc(OCCOC(=O)[C@H]3C[C@H]4C(=O)N[C@@H](CCCCN(C)C)C(=O)N4[C@H]3c3cccc(OCCO)c3)cc2)[C@@]12C(=O)Nc1ccc(I)cc12 | 2.94 | 1.17 | 0.319 | 0.758 | 1.48 | 1.59 | -0.717 | 1.49 | 0.768 | -0.517 (inactive) | 0.402 | -0.015 (inactive) | 0.172 (inactive) | -0.801 (inactive) | 0.387 (inactive) | 0.458 | 0.019 | 1.61 | 1.52 | 2.05
